# The list is not random: actives were taken first. Their share in the collection is about 12%.
# JMJD2A Tudor: qHTS Assay for Inhibitors of JMJD2A-Tudor Domain | AlphaScreen JMJD2A-Tudor / H3K4me3 peptide binding | Potency, µM (doses to about 114 µM), for inactives: at the top dose activity change, negative = inhibition, usual class: inhibitors | actives 4.4% (n = 390,000) | AID 504339, 2011; note: % is set by controls: 0 for no effect and ±100 for the full control effect; nearly all actives have a fitted effect of over 50% in size
# G9a inh: qHTS Assay for Inhibitors of Histone Lysine Methyltransferase G9a; Potency, µM (top dose mostly 102 µM), inactives show at the top dose activity, negative = inhibition, hits mostly inhibitors; AID 504332, 2011; Histone-lysine N-methyltransferase EHMT2 (Homo sapiens), Q96KQ7; actives 8.8% (n = 350,000); G9a H3K9 monomethylation, AlphaScreen, 2 h; note: % is set by controls: 0 for no effect and ±100 for the full control effect; nearly all actives have a fitted effect of over 75% in size
# Target sequence (Q96KQ7 913-1193 limits assumed): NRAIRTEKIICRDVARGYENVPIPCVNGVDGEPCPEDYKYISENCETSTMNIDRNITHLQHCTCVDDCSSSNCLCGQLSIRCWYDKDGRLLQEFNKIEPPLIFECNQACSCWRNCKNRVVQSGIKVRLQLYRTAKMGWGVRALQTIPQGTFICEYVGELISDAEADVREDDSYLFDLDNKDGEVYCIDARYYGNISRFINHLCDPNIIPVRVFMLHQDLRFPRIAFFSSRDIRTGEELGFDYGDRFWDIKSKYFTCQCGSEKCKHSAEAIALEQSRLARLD
#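 Methyltransferase reactions run at room temperature for 2 h (20 nM enzyme, 500 nM biotin-H3K9 peptide, 20 uM SAM) after a 15 min compound preincubation; product detected by AlphaScreen beads and anti-H3K9me1 antibody.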
# BAZ2B block: qHTS Assay for Inhibitors of BAZ2B | Bromodomain adjacent to zinc finger domain protein 2B (Homo sapiens), Q9UIF8 | AID 504333, 2011 | AlphaScreen BAZ2B-H3K14Ac peptide displacement | Potency, µM (top dose mostly 114 µM), inactives show at the top dose activity change, negative = inhibition, actives largely listed as inhibitors | actives 4.4% (n = 360,000); note: % is set by controls: 0 for no effect and ±100 for the full control effect; nearly all actives have a fitted effect of over 60% in size
#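 AlphaScreen displacement of biotin-H3(5-23)K14Ac peptide (50 nM final) from BAZ2B (50 nM final) in PBS pH 7.4, 0.01% Tween-20; complex preformed 30 min RT, then compounds (top 110 uM) 30 min RT, beads 20 min dark.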
# Sfp inh: qHTS Assay for Inhibitors of Bacillus subtilis Sfp phosphopantetheinyl transferase (PPTase). 4'-phosphopantetheinyl transferase ffp (Bacillus subtilis), Q9F4F7. Biochemical Sfp PPTase activity, qHTS. Potency, µM, without a hit: largest response in the series, negative = inhibition, hits mostly inhibitors. actives 3.5% (n = 310,000);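 note: the enzyme is Sfp with the accession as filed and its product quenches rhodamine fluorescence; 0% = enzyme reaction without inhibitor and -100% = no enzyme wells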
#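 After 15 min at room temperature with compound, 15 nM Sfp received 5 uM rhodamine-CoA plus 12.5 uM BHQ-2-ybbR (50 mM Hepes pH 7.6, 10 mM MgCl2). Rate came from the fluorescence difference over 30 min, ex 525/em 598 nm.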
# HP1b chromo inh: HTS for Inhibitors of HP1-beta Chromodomain Interactions with Methylated Histone Tails | AlphaScreen HP1-beta / biotin-H3K9me3 peptide binding | Potency, µM (titrated, usually from 114 µM), without a hit: at the top dose activity change, negative = inhibition, most hits filed as inhibitors | actives 0.56% (n = 390,000) | AID 540317, 2011; note: nearly all actives have a fitted effect of over 70% in size
# Target sequence (P83916 whole entry, looked up): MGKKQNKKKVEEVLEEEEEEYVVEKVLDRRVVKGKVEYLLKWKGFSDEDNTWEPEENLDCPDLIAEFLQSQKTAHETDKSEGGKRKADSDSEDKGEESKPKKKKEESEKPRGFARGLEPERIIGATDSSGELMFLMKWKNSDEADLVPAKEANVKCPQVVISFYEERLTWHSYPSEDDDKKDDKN
#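 AlphaScreen: HP1-beta (50 nM) preformed 30 min with biotin-H3(1-18)K9me3 peptide (50 nM) in PBS pH 7.4, 0.01% Tween-20. Compound added for 30 min at RT, then streptavidin donor/nickel chelate acceptor beads (10 ug/mL) for 30 min.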
# * marks the source's active call; other numbers are inactive results; u = inconclusive; x = no result given; [ ] = remark or other dose. Calls come from the whole dose curve; as a rule, active = well fitted curve in the direction sought with a large enough effect; inconclusive = small, poorly fitted or top-dose-only effect, or another doubt; inactive = no such curve, though single readings can be large; an effect the other way counts as inactive or inconclusive. Potency is the fitted concentration of half-maximal effect.
SMILES,JMJD2A Tudor,G9a inh,BAZ2B block,Sfp inh,HP1b chromo inh
CC(CNC(=O)COc1ccc2c(c1)OCO2)c1ccccc1 (configuration not stated),-15%,-6%[59 µM],-8%,x,24%
COc1ccc(/C=N/Nc2cc(=O)n(C)c(=O)n2C)cc1OC,-12%,-30%[59 µM],-17%,89µM*,25%
Cc1ccc(OCCCCCN2CCOCC2)cc1,-2%,23%[59 µM],-1%,19%,23%
O=C(Cc1ccc(Cl)cc1Cl)OCC(=O)N1CCCCC1,-8%,2%,11%,0%,30%
CC1Sc2ccc(S(=O)(=O)CCC(=O)N3CCN(c4cccc(Cl)c4)CC3)cc2NC1=O (configuration not stated),u,x,u,-2%,48%
COc1ccc(C2=C(N3CCN(c4cccc(C)c4)C(C)C3)c3ccccc3C2=O)cc1 (configuration not stated),7.1µM*,5µM*,4.5µM*,x,u
CC(=O)c1ccc(N=Nc2ccc(C)cc2)cc1,7.9µM*,7.9µM*,7.9µM*,0%,u
CCOC(=O)C1CCN(Cc2cc(Cl)c3ccccc3c2O)CC1,-21%,45µM*,u,u,-9%
COc1ccc(CNC(=O)[C@H](C)[C@H]2C[C@]2(C)[C@H](NC(=O)OCc2ccccc2)c2ccccc2)cc1OC,x,x,x,7%,x
Cc1sc2ncnc(N3CCC(C(=O)Nc4ccc(Cl)c(Cl)c4)CC3)c2c1C,-5%,-1%[12.7 µM],1%,x,40%
COc1ccc2c(Sc3ccccc3)c(C(=O)NCc3ccc(OC(C)C)cc3)[nH]c2c1,-16%,-39%[59 µM],9%,x,59%
C(=N\Nc1nc2ccccc2[nH]1)/c1ccc2ncccc2c1,-30%,3%,-19%,-24%,28%
CCN(Cc1ccccc1)C(=O)CCc1nc(CN2CCN(C(=O)c3ccc([N+](=O)[O-])cc3)CC2)no1,-10%,79µM*,-33%,9%,36%
O=C1C(=O)N(c2ccc(O)cc2)C(c2ccccc2[N+](=O)[O-])/C1=C(\O)c1ccccc1 (configuration not stated),-20%,56µM*,-20%,u,-29%
O=C(COC(=O)C1CC2CCCC(C1)C2=O)Nc1cccc(F)c1 (configuration not stated),-5%,u,10%,x,36%
CCOC(=O)C1=C(CC)OC(N)=C(C#N)C1c1cccs1 (configuration not stated),-16%,50µM*,-24%,-8%,21%
c1ccc2c(c1)nnn2Cc1nnc2sc(-c3ccc4c(c3)OCCO4)nn12,-29%,u,-1%,18µM*,-36%
S=c1nc[nH]c2c1ncn2-c1ccc(Cl)cc1,50µM*,x,x,x,u
Cc1ccc(-c2cc3c(n2-c2ccc(C)cc2)CC(C)(C)CC3=O)cc1,u,-41%[59 µM],-14%,x,14%
Cc1ccc(C2Cc3cc(O)c(O)cc3CN2)cc1 (configuration not stated),8.9µM*,x,x,x,u
CCn1c(SCC(=O)c2cccs2)nnc1-c1ccco1,-16%,50µM*,-5%,0%,33%
CCN(CC)c1ccc(C(=O)NNC(=O)CN2C(=O)NC(C)(c3ccccc3)C2=O)cc1 (configuration not stated),-5%,-5%[59 µM],2%,x,24%
CN(C(=O)COC(=O)CSc1ccc([N+](=O)[O-])cc1)C1CCS(=O)(=O)C1 (configuration not stated),-17%,50µM*,10%,x,3%
COCCN=C1Sc2nc3ccc(C)cc3cc2CN1Cc1ccco1,-24%,u,u,45µM*,41%
CCC(CO)Oc1cc(NCc2cccnc2)c2ncn(C(C)C)c2c1 (configuration not stated),79µM*,x,x,x,10%
SMILES,JMJD2A Tudor,G9a inh,BAZ2B block,Sfp inh,HP1b chromo inh
COc1ccc(N2C(=O)CC(Sc3nccc(C)n3)C2=O)cc1 (configuration not stated),11%,-6%[59 µM],-4%,-15%,60%
Cc1ccc(NC(=O)Cn2c(=O)c3cc(Cl)ccc3n3nncc23)cc1,-14%,8%[59 µM],3%,x,19%
COc1ccc(S(=O)(=O)c2c(O)c3ccc(C(=O)Nc4ccccc4Cl)cc3[nH]c2=O)cc1,u,18%[59 µM],-2%,18%,49%
COc1cc(O)c(C(CC(=O)N2CCOCC2)c2ccc(N(C)C)cc2)c(OC)c1 (configuration not stated),u,-41%[12.7 µM],u,8%,-8%
COc1ccccc1CNC(=O)CSC(=S)N1CCCC1,-11%,11µM*,-2%,x,19%
O=C(O)/C(=C\C(=O)c1ccccc1)Nc1ccccc1,x,20µM*,79µM*,-27%,x
COc1ccc(Br)cc1/C=N/N1C(=O)CSC1=S,u,79µM*,u,-9%,u
COc1ccc(-c2noc(-c3ccc(NCCc4ccccc4)c([N+](=O)[O-])c3)n2)cc1OC,-11%,-28%[59 µM],1%,x,40%
COCCN(C(=O)COC(=O)CNC(=O)c1cccs1)c1c(N)n(Cc2ccccc2)c(=O)[nH]c1=O,-10%,11µM*,-1%,x,-7%
CSc1ccccc1NC(=O)CN(C)C(=O)COc1cccc2cccnc12,22µM*,x,x,x,0%
Cc1ccc(-c2ccc(S(=O)(=O)N3CCCC3)cc2)cc1,-4%,u,-3%,11%,35%
O=C(NCc1ccc2c(c1)OCO2)c1ccccn1,-1%,0%[59 µM],-6%,23%,21%
CSCC[C@H](NC(=O)[C@H](Cc1c[nH]c2ccccc12)NC(=O)CNC(=O)[C@H](Cc1ccc(O)cc1)NC(=O)[C@H](C)NC(=O)[C@H](CCC(=O)O)NC(=O)[C@H](CCC(=O)O)NC(=O)[C@H](CCC(=O)O)NC(=O)[C@H](CCC(=O)O)NC(=O)[C@H](CCC(=O)O)NC(=O)[C@H](CC(C)C)NC(=O)[C@H](Cc1c[nH]c2ccccc12)NC(=O)[C@@H]1CCCN1C(=O)CNC(=O)[C@@H]1CCC(=O)N1)C(=O)N[C@@H](CC(=O)O)C(=O)N[C@@H](Cc1ccccc1)C(=O)NCC(=O)O,x,x,x,7%,x
CCC(C)C1=CC(=Nc2c(C)n(C)n(-c3ccccc3)c2=O)C=C(C(C)CC)C1=O (configuration not stated),u,u,3.5µM*,12%,-20%
C=CCc1ccc(OCCCN2CCCC(C)C2)c(OC)c1 (configuration not stated),3.5µM*,7.1µM*,79µM*,u,-25%
O=C(/C=C/c1ccc(Br)o1)Nc1nccs1,32µM*,45µM*,-15%,u,u
O=c1[nH]c(/C=C\c2cccc(O)c2)nc(O)c1[N+](=O)[O-],-2%,-74%,5%,10%,35%
COc1cc(OC)c(OC)cc1CN1CCc2nc(Nc3ccc4c(c3)OCCO4)ncc2C1,56µM*,14µM*,45µM*,x,-13%
CCOc1ccc(-c2nnc(SCC(=O)NCc3ccc(C)cc3)nc2-c2ccc(OCC)cc2)cc1,-30%,u,16%,x,52%
Cc1ccc(OCC(=O)Nc2ccc(OCc3cc(=O)n4cccc(C)c4n3)cc2)cc1C,-14%,0%[59 µM],8%,x,26%[57 µM]
O=C(Nc1ccc(NC(=S)NC(=O)c2cccs2)cc1)c1ccco1,-23%,50µM*,-31%,-26%,18%
CCCNC(=O)c1cccc(Cn2cc(Br)c([N+](=O)[O-])n2)c1,2%,-11%,-1%,9%,24%
